In all, about 400,000 compounds went through this assay and about 2,100 (0.53%) were called active. Roughly 14% stayed inconclusive and do not appear here. No rule for the calls is given here. The entries come from a sample that favours actives as a whole.

In the experiment the target is Ataxin-2 (Homo sapiens) (UniProt Q99700). In words: qHTS for Inhibitors of ATXN expression. Format: functional. (qHTS replaces the single test concentration by a dilution series.)
Sequence of Ataxin-2 (Homo sapiens) (Q99700 whole entry): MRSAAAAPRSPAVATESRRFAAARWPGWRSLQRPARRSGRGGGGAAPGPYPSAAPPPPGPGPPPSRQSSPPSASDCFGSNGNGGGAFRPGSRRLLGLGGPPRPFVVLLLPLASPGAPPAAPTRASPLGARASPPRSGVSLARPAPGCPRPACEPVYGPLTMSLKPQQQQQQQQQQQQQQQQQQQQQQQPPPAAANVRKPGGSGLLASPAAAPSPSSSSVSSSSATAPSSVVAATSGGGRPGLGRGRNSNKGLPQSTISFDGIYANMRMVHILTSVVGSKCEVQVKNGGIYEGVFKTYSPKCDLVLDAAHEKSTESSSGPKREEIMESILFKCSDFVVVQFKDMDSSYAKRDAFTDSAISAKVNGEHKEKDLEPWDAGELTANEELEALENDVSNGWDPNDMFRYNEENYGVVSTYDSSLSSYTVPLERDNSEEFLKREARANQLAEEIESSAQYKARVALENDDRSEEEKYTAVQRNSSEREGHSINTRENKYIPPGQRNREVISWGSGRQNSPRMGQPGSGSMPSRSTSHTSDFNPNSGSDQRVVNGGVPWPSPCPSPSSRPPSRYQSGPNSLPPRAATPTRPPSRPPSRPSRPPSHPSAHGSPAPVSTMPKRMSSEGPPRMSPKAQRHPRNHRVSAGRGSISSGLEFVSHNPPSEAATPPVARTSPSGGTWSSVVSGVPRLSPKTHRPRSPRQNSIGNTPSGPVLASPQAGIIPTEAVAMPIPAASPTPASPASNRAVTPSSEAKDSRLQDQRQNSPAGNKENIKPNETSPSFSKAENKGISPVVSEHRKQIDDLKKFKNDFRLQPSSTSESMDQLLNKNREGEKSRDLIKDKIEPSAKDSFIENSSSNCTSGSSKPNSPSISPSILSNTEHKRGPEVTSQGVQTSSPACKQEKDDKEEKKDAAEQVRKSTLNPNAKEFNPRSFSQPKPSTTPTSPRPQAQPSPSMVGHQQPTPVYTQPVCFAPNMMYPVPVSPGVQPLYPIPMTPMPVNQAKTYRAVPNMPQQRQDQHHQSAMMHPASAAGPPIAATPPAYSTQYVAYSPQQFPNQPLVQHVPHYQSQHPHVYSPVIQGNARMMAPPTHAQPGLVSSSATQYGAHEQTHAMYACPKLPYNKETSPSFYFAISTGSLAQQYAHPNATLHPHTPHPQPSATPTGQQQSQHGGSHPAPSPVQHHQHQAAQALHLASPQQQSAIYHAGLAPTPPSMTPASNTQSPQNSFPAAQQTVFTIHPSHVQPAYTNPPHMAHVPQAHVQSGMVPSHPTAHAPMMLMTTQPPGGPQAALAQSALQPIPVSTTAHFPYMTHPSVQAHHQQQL
For `Cc1ccc(NC(=O)c2sc3nc(-c4ccc(F)cc4)ccc3c2N)cc1F`, the Potency result was “inactive”.

In the case of `Cc1cc(S(=O)(=O)NC(C)C)ccc1OCC(=O)NCc1ccccc1`, the Potency result is “inactive”.

Take `O=C(O)c1cc2ccc(O)cc2oc1=O`: the Potency result is “inactive”.

With `O=C(Cc1cccs1)N1CCN(S(=O)(=O)c2ccc(Cl)c(C(F)(F)F)c2)CC1`, the Potency entry is “inactive”.

Take `Cc1nnc(SC(=O)N2c3ccccc3Sc3ccccc32)s1`: the Potency is 25.1 µM (active).

Take `COC(=O)c1cc(-c2ccc(Br)cc2)c2c(=O)n(C)c(=O)n(C)c2n1`: the Potency entry was “inactive”.

In the case of `CCOc1ccc(-c2oc3ccc(C)cc3c(=O)c2O)cc1`, the Potency entry was “inactive”.

Regarding `CCOC(=O)C1CCN(Cc2nc3ccc([N+](=O)[O-])cc3c(=O)n2-c2ccc(OC)cc2OC)CC1`, the Potency entry was “inactive”.

Turning to `O=C(O)c1ccn2c(C(=O)c3ccc(Cl)cc3)c(-c3ccccc3)cc2c1`, the Potency result was “inactive”.

With `CCOC(=O)N1CCN(C(=O)c2cc3cc(C)ccc3[nH]2)CC1`, the Potency result is “inactive”.

On to `NC(Cc1ccc(Cl)cc1)c1csc(Nc2cc(Oc3ccccc3)ncn2)n1` (stereo unspecified), for which the Potency is 35.5 µM (active).

In the case of `COc1ccc(OC)c(/C=N\NC(=O)c2cc3c(ccc4ccccc43)o2)c1`, the Potency entry was “inactive”.

`O=C(Cn1ncc(Cl)c(Cl)c1=O)NCC1CCCCC1`: the Potency is 31.6 µM (active).

In the case of `Cc1cc(N2CCCC2)c(F)cc1/C=C\[N+](=O)[O-]`, the Potency result is “inactive”.

As to `Cc1nn2c(-c3ccc(F)cc3)ccnc2c1Cl`, the Potency entry was “inactive”.

For the molecule `N#Cc1nc(/C=C/c2ccc(F)cc2)oc1N1CCCCCC1`, the Potency entry was “inactive”.

For the molecule `OC1(c2ccc(Cl)c(Cl)c2)C[n+]2ccccc2N1Cc1ccccc1` (stereo unspecified), the Potency is 28.2 µM (active).

`CCC/C(C#Cc1ccc(N(C)C)cc1)=C1/c2ccccc2C(=O)N1c1ccccc1`: the Potency result is “inactive”.

`COc1ccccc1CCNC(=O)CCNS(=O)(=O)c1ccc(NC(C)=O)cc1`: the Potency entry was “inactive”.

In the case of `FC(F)Oc1ccc(/C=N/NC(=S)Nc2cc(C(F)(F)F)ccc2Cl)cc1`, the Potency was 39.8 µM (active).

Turning to `Cc1ccc(Nc2nc(-c3sc(C)nc3C)cs2)cc1`, the Potency entry is “inactive”.

Consider `Cc1cccn2cc(-c3cc4ccccc4oc3=O)nc12`, for which the Potency result was “inactive”.

Regarding `O=c1c(O)c(-c2ccc(O)c(O)c2)oc2cc(O)ccc12`, the Potency result was “inactive”.

`COc1ccc(C2=NS(=O)(=O)N(C)C(C(=O)NC3CCCC3)=C2)cc1`: the Potency entry was “inactive”.

On to `CCCCN1CC(c2nc3ccccc3n2CCCCOc2ccc(C)c(C)c2)CC1=O` (stereo unspecified), for which the Potency was 39.8 µM (active).

With `Clc1ccc(OCCCNCc2ccccc2)c(Br)c1`, the Potency was 39.8 µM (active).

With `O=[N+]([O-])c1ccc(N/N=C/c2ccc(OCc3cccc4ccccc34)cc2)nc1`, the Potency result is “inactive”.

For `Nc1ccc(/C=C/C(=O)c2cccs2)cc1`, the Potency entry was “inactive”.

Take `FC(F)(F)c1cc(-c2cccs2)nc2cc(-c3cccs3)nn12`: the Potency entry was “inactive”.

With `N=c1oc2cc(O)ccc2cc1C(=O)Nc1ccc(F)cc1`, the Potency entry is “inactive”.

On to `Cc1noc(/C=C/Nc2ccc(F)cc2F)c1[N+](=O)[O-]`, for which the Potency result was “inactive”.

On to `COCc1cc(C)nc2sc(C(=O)Nc3cccc(OC)c3)c(N)c12`, for which the Potency entry is “inactive”.

For `Cc1ccc(/C=N/n2c(S)nnc2-c2ccccn2)o1`, the Potency entry was “inactive”.

Consider `Cc1ccc(/C=C2\CCC3=C2OC(N)=C(C#N)C3c2ccc(C)cc2)cc1` (stereo unspecified), for which the Potency entry was “inactive”.

As to `CCOC(=O)c1cnc(-c2ccccc2O)nc1Cl`, the Potency result was “inactive”.

As for `O=C(COC(=O)c1ccc(Cl)nc1)Nc1ccc2c(c1)CCC2`, the Potency entry was “inactive”.

Regarding `CSc1ccc(C2c3c(-c4ccccc4O)n[nH]c3C(=O)N2Cc2ccncc2)cc1` (stereo unspecified), the Potency is 22.4 µM (active).

Regarding `CC(C)(C)c1ccc(C(=O)Nc2cccc3c(=O)[nH][nH]c(=O)c23)cc1`, the Potency result was “inactive”.

On to `CCc1cc(=O)oc2c(CNCc3ccc(OC)cc3OC)c(O)c(Cl)cc12`, for which the Potency result was “inactive”.

`COc1ccc(Br)cc1CN(C)CC(=O)NCc1ccc(F)cc1`: the Potency result was “inactive”.

Turning to `CC=Cc1cc2c(c(=O)o1)C(=O)C(O)C(C)O2` (stereo unspecified), the Potency was 29.9 µM (active).

`Cc1nc(C)c(C(=O)N2CCCC(C(=O)c3ccc4ccccc4c3)C2)s1` (stereo unspecified): the Potency is 28.2 µM (active).

For the molecule `N#C/C(=C\c1c(Oc2ccc(Cl)cc2)nc2ccccn2c1=O)C(=O)NC1CCS(=O)(=O)C1` (stereo unspecified), the Potency entry is “inactive”.

For the molecule `Cc1c(-c2ccccc2)c(=O)oc2cc(O)ccc12`, the Potency entry is “inactive”.

`CCCCc1c(-c2ccccc2OC)ncn1Cc1ccc(-c2ccccc2)cc1`: the Potency was 22.4 µM (active).

Regarding `COC(=O)c1ccsc1NC(=O)c1cccc(OC)c1`, the Potency result is “inactive”.

Take `Cc1cnc(NC(=O)c2cc(-c3ccccc3)nn2-c2ccccc2)s1`: the Potency entry was “inactive”.

As for `CC(=O)c1c(C)[nH]c(C(=O)CN2C(=O)NC(C)(CCC(C)C)C2=O)c1C` (stereo unspecified), the Potency result is “inactive”.

For `CCOc1ccc(C(=O)Oc2cc(C)nc(O)c2[N+](=O)[O-])cc1OCC`, the Potency entry was “inactive”.

Consider `CCCCN(CCCC)C(=O)c1cc2c(=O)n3cccc(C)c3nc2s1`, for which the Potency result is “inactive”.

Consider `CCOc1cccc2sc(N(CCCN(C)C)C(=O)c3ccc(S(=O)(=O)N(C)Cc4ccccc4)cc3)nc12`, for which the Potency was 39.8 µM (active).

On to `O=C1CCC([N+](=O)[O-])C(c2ccc3c(c2)OCO3)N1` (stereo unspecified), for which the Potency entry was “inactive”.

Turning to `CCOC(=O)c1cc2c(=O)n3ccccc3nc2n(CC2CCCO2)/c1=N/C(=O)/C=C/c1ccccc1` (stereo unspecified), the Potency entry was “inactive”.

Turning to `CC(=O)Nc1cc(-c2cccc(NS(C)(=O)=O)c2)cn2c(-c3cccc(C(F)(F)F)c3)cnc12`, the Potency was 35.5 µM (active).

Regarding `CCOc1ccc(C(=O)COC(=O)Cn2[nH]c(=O)c3ccccc3c2=O)cc1`, the Potency result was “inactive”.

In the case of `Cc1cc(O)c(CN(C)C)c2c1C(=O)/C(=C/c1ccco1)O2`, the Potency result was “inactive”.

Turning to `Cn1c(N)c(C(=O)COC(=O)c2ccccc2C(=O)c2ccc(Cl)c([N+](=O)[O-])c2)c(=O)n(C)c1=O`, the Potency is 20 µM (active).

For `O=c1c(Cl)c(Cl)cnn1Cc1ccc(F)cc1`, the Potency was 39.8 µM (active).

Turning to `CC1=CC2=NC(=O)/C(=C/c3coc4ccccc4c3=O)C(=N)N2O1`, the Potency entry was “inactive”.

With `CC(C)N=C(S)NN=C1c2ccccc2-c2ccccc21`, the Potency result is “inactive”.

With `COc1ccc(CC(=O)Nc2cccc(-c3nnc(-c4ccccc4)o3)c2)cc1OC`, the Potency is 10 µM (active).

Consider `CN1CCC[C@H]1CCNc1ccc2c(=O)c3ccccc3n(C)c2c1`, for which the Potency entry was “inactive”.

`Oc1ccc(-c2cnc3ccccc3n2)cc1`: the Potency entry was “inactive”.

Take `C/C(=N\Nc1nc2ccccc2[nH]1)c1ccc(Cl)s1`: the Potency result was “inactive”.

Consider `O=C(O)c1cccc(NC(=O)c2cc3cc(Br)cc(Br)c3oc2=O)c1`, for which the Potency result is “inactive”.

With `CCc1cc2c(-c3ccccc3)cc(=O)oc2cc1OC(=O)c1cccs1`, the Potency result is “inactive”.

Source of the values: ChEMBL document CHEMBL1201862, “PubChem BioAssay data set” (2004).
